Screening data deposited in PubChem BioAssay by National Center for Advancing Translational Sciences (NCATS).
SARS PLP yeast = inhibitors of SARS-CoV papain-like protease in yeast | actives 0.19% (n = 330,000) | S. cerevisiae expressing SARS-CoV PLpro, growth rescue | Potency, µM (highest dose often 32.9 µM), usual class: activators; note: nearly all actives have a fitted effect of over 55% in size
NS1 function inh = blocks influenza NS1 protein function. actives 0.4% (n = 270,000). Potency, µM (series often up to 46.1 µM). AID 2326; note: actives are rising curves; nearly all actives have a fitted effect of over 50% in size
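Growth recovery, yeast-based: influenza A NS1 expressed in S. cerevisiae causes slow growth, and suppressors are detected by OD600. The parent strain without NS1 is used as positive control.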
Shiga toxin inh = Shiga toxin inhibition; Vero cells, Shiga toxin protein synthesis inhibition reporter; inhibition, % at 38.7 µM; actives 9.2% (n = 290,000); in the data active = inhibition mostly above about 28%, no sharp cut-off; inactive = mostly below about 43%
CHX counter = counter-screen hit for Shiga toxin inhibitors, cycloheximide | max response, % | actives 12% (n = 300,000) | cell reporter, cycloheximide protein synthesis inhibition counterscreen; in the data active = max response mostly above about 13%, no sharp cut-off; inactive = mostly below about 14%; note: read at 38.3 µM for the half of the compounds with a filed dose
Large screens that a line does not name were inactive. Sampled rows, rich in hits. Any-hit rate of the full collection: about 12%. Unless noted, calls come from the whole dose curve.

O=C(Nc1ccc(Br)cc1)c1ccc(CSC2=NCCS2)cc1	Shiga toxin inh 80, CHX counter 61
O=C(O)c1ccccc1-c1noc(-c2ccccc2F)n1	none (no result: NS1 function inh, Shiga toxin inh, CHX counter)
COc1cccc(NC(=O)N2CCc3ccccc3C2)c1	Shiga toxin inh 91.3, CHX counter 70.5
O=C(Nc1ccccc1F)c1cnccn1	Shiga toxin inh 53, CHX counter 18 (no result: NS1 function inh)
N/C(=N\OC(=O)CCC1CCCC1)c1ccc([N+](=O)[O-])cc1	CHX counter 19 (no result: NS1 function inh)
C[C@@H](O)CNC(C)(C)CC(=O)N[C@@H]1CCc2ccccc2N(Cc2ccc(-c3ccccc3-c3nn[nH]n3)cc2)C1=O	none (no result: SARS PLP yeast, NS1 function inh)
Cc1ccc(NC(=O)c2ccc(S(=O)(=O)NCC3CCCO3)cc2)cc1 (centres undefined)	Shiga toxin inh 31
CCc1ccccc1NC1Nc2cc(C)nn2S1 (centres undefined)	none (no result: NS1 function inh)
Cc1ccc(C)c2c1cc(C)c1nnc(SCC(=O)c3cccs3)n12	none
O=C(CN1C(=O)CCC1=O)Nc1nc(-c2ccc3ccccc3c2)cs1	Shiga toxin inh 96, CHX counter 40 (no result: NS1 function inh)
Cc1ccc2nc(NC(=O)COC(=O)c3ccc(Br)o3)sc2c1	Shiga toxin inh 132.9, CHX counter 23.2
CCCn1nc(C(=O)NNC(=O)c2cccc(C)c2)c2ccccc2c1=O	none (no result: NS1 function inh, Shiga toxin inh, CHX counter)
Cc1cc(SCC(=O)c2cccs2)nc2ccccc12	Shiga toxin inh 73, CHX counter 42
O=S1(=O)[C@H]2C[C@@H]3CC[C@]2(CN1Cc1cccc(F)c1)O3	none
C(#Cc1ccccc1)CN1CCCCC1	none
CCC1CCCCN1CCCNC(=O)c1ccc2c(c1)N(Cc1ccc(F)cc1)C(=O)c1ccccc1S2=O (centres undefined)	NS1 function inh inconclusive
Fc1ccc(NC(=S)Nc2ccc(Cl)cc2)cc1	none (no result: NS1 function inh)
O=C1NCC(COc2ccc([N+](=O)[O-])cc2)O1 (centres undefined)	none
Cc1cnc(NC(=O)COc2ccc3c(c2)CCC3)s1	Shiga toxin inh 61.1, CHX counter 59.7
Cc1ccc(SC(C)c2nc(-c3ccccc3)no2)cc1 (centres undefined)	CHX counter 23.1
CCOC(=O)c1csc(NC(C)=O)n1	CHX counter 28 (no result: NS1 function inh)
O=C(CSc1nc2ccccc2[nH]1)Nc1ccc2c(c1)OCCO2	CHX counter 41
COc1cccc(-c2nnn(CC(C)=O)n2)c1	Shiga toxin inh active, CHX counter 53
NNCCc1ccccc1	Shiga toxin inh 110, CHX counter 47
COCCNC(=O)C1(C)C=CC2(CCCCC2)N1C(=O)c1ccccc1 (centres undefined)	none
Cc1ccc(N(CC(=O)NC2CC2)S(=O)(=O)c2ccccc2)c(C)c1	none
CCN(CC(=O)Nc1c(F)cccc1F)C(=O)CN(C)S(=O)(=O)c1ccc(F)cc1	none (no result: NS1 function inh, Shiga toxin inh, CHX counter)
CCOC(=O)C1CCN(C(=O)c2cc3c(ccc4ccccc43)o2)CC1	Shiga toxin inh 120.8, CHX counter 59.4
CCCc1cc(=O)[nH]c(SCC(=O)Nc2ccc(C)cc2)n1	none
Cc1ccc(NC(=O)c2cnc3scc(C)n3c2=O)c(C)c1	none (no result: SARS PLP yeast, Shiga toxin inh, CHX counter)
O=C(NCCN1CCC(Cc2ccccc2)CC1)C1CCN(S(=O)(=O)N2CCC3(CC2)OCCO3)CC1	none (no result: NS1 function inh)
COc1cc(C(C)=O)ccc1Oc1ncnc2c1cnn2-c1ccc(F)cc1	Shiga toxin inh 106, CHX counter 54
COc1ccc(-c2cc(C(=O)Nc3ccc(F)cc3F)no2)cc1	none
Cc1nc(C)c(-c2csc(Nc3ccc(N)cc3)n2)s1	Shiga toxin inh 69, CHX counter 35
S=c1[nH]nc(-c2ccco2)n1-c1ccccc1Cl	Shiga toxin inh 67, CHX counter 33
Cc1cc(/C=N/NC(=O)c2cccc([N+](=O)[O-])c2)c(C)n1-c1ccccc1	CHX counter 34
COc1cc(CCC(=O)Nc2ncc(C)s2)cc(OC)c1OC	none
Cc1cccc2c3nc4ccccc4nc3n(C)c12	none
Nc1nnnn1CC(=O)N/N=C/c1cccs1	CHX counter 17.0
O=C(NCCc1cccs1)c1ccc(Cl)c(Cl)c1	Shiga toxin inh 72, CHX counter 44
COc1ccc(CNc2oc(-c3cccc4ccccc34)nc2C#N)cc1	none
Cc1cc(NC(=O)c2cc(-c3ccc(Br)cc3)on2)no1	none
C/C(=N\NC(=O)c1cccnc1)c1cc2ccccc2o1	none (no result: NS1 function inh)
Cn1c(SCC(=O)c2ccc3c(c2)OCCO3)nnc1C(F)(F)F	CHX counter 22
COCc1nc(-c2ccc(-c3ccccc3)nc2OC)no1	Shiga toxin inh 156, CHX counter 64
CC(C)N(Cc1nccn1C)C(=O)CCc1nnc(CCCc2ccccc2)o1	Shiga toxin inh 59, CHX counter 56
CN1/C(=C\C(=O)c2ccco2)C(C)(C)c2ccccc21	none
COc1ccc(C2=NOC(C(=O)Nc3ccc(C(C)=O)cc3)C2)cc1OC (centres undefined)	Shiga toxin inh 75, CHX counter 29
COc1cc(OC)c(OC)cc1CNc1nnnn1C	none
C[C@H](C(=O)c1ccncc1)c1ccccn1	none (no result: SARS PLP yeast, Shiga toxin inh, CHX counter)
CC(C)CCn1c(O)c(N=NC(=O)c2ccco2)c2ccccc21	Shiga toxin inh 24
C=CCOc1cccc(C(=O)N2CCCC(CCC(=O)NCc3ccccc3F)C2)c1 (centres undefined)	CHX counter 29
O=C(Cn1c(=O)n(Cc2ccccc2)c(=O)c2ccccc21)NCc1ccco1	none
Cc1cccc(NC(=S)N2CCOCC2)c1C	none
CCOC(=O)c1ccc(NC(=O)CN2C(=O)CSC(C)C2=O)cc1 (centres undefined)	CHX counter 13
O=C(NCCc1cscn1)C1CCC(=O)N(Cc2ccc(Cl)cc2)C1 (centres undefined)	none
O=C(NC(=O)c1c(F)cccc1F)Nc1ccccc1SC(F)F	CHX counter 11.0
CN(C)S(=O)(=O)Nc1cc(F)cc(F)c1	none
Cc1ccc(OCc2nc(-c3ccccc3)no2)c(C)c1	Shiga toxin inh 98.2, CHX counter 35.5
NC(=O)c1ccc(-c2ccc(Br)cc2)o1	Shiga toxin inh 56
O=C(Cc1ccc(-c2ccccc2)cc1)OCC(=O)N1CCCC1=O	none (no result: NS1 function inh)
NC(=O)c1ccccc1NC(=O)Nc1cccc(Cl)c1Cl	none
Cc1ccc(N(C)C(=O)CCS(=O)(=O)c2ccc3c(c2)oc(=O)n3C)cc1	none
CC1CCc2c(sc(NC(=O)Cc3ccccc3)c2C(=O)Nc2ccc(Cl)cc2)C1 (centres undefined)	none (no result: SARS PLP yeast, NS1 function inh)
COc1ccc(S(=O)(=O)N2CCCCC2)cc1NC(=O)c1ccc2ccccc2n1	none
Cc1cccc(C(=O)O)c1C[C@H]1NCC[C@H]2c3ccccc3N[C@@H]12	none (no result: SARS PLP yeast, Shiga toxin inh, CHX counter)
COc1ccc(S(=O)(=O)Nc2ccc(OCC(=O)O)cc2)c2ccccc12	none
CC(C(=O)Nc1ccc2c(c1)OCO2)N1CCN(C)CC1 (centres undefined)	none
Cc1nc2c(c3c1[nH]c1ccccc13)C(O)CC(C)(C)C2 (centres undefined)	none
COc1ncnc2c1cnn2-c1ccccc1	Shiga toxin inh 81, CHX counter 37 (no result: SARS PLP yeast)
Clc1ccccc1/C=N/c1cc(-c2ccccc2)nn1-c1ccccc1	NS1 function inh inconclusive, Shiga toxin inh 51.6, CHX counter 32.9
